High-throughput results as filed in PubChem BioAssay.
mIDH1 inhibitor = inhibitors of human mutant IDH1 R132H | Potency, µM (series often up to 76.6 µM), for inactives: at the top dose activity change, negative = inhibition, hits mostly inhibitors | actives 0.093% (n = 390,000) | IDH1-R132H enzyme, NADPH consumption, diaphorase/resazurin fluorescence; also: nearly all actives have a fitted effect of over 65% in size
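IDH1-R132H (0.5 ug/mL dispensed) in pH 7.5 Tris buffer was preincubated 30 min with compound, then given a substrate mix of 0.016 mM NADPH and 2 mM alpha-KG for 80 min at room temperature; remaining NADPH was read by diaphorase/resazurin fluorescence.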
VDR inhibitor = inhibitors of human vitamin D receptor; P11473; VDR-SRC2-3 peptide fluorescence polarization, 2 h; Potency, µM, for the others: max response, negative = inhibition, usual class: inhibitors; actives 0.93% (n = 400,000); AID 504847
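Measured by FP: displacement of SRC2-3 coactivator peptide from VDR by library compounds, following a two-hour ambient incubation.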
Sfp inh = Sfp phosphopantetheinyl transferase inhibition | Biochemical Sfp PPTase activity, qHTS | actives 3.5% (n = 310,000) | Potency, µM, without a hit: largest response in the series, negative = inhibition, usual class: inhibitors | Q9F4F7;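 also: the enzyme is Sfp with the accession as filed and its product quenches rhodamine fluorescence; 0% = enzyme reaction without inhibitor and -100% = no enzyme wells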
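Sfp 15 nM + cpd, 15 min RT; start w/ rhodamine-CoA 5 uM, BHQ-2-YbbR 12.5 uM (final); 50 mM Hepes pH 7.6, 10 mM MgCl2, 0.01% NP-40, 0.01% BSA; read 525/598 nm at 0 and 30 min.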
TrxR1 substrate = is turned over as a substrate by rat TrxR1; O89049; purified TrxR1 substrate turnover, NADPH consumption readout; Potency, µM (series often up to 114 µM), without a hit: top-dose activity change, negative = substrate turnover; actives 0.01% (n = 390,000); AID 588456; also: nearly all actives have a fitted effect of over 50% in size
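Rat TrxR1, dispensed at 90 nM, was prereduced with 400 uM NADPH (final) for 5 min at ~22 deg C, then incubated with compound 15 min before 400 uM selenite. A first-read NADPH fluorescence drop versus no-compound background flagged substrates.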
PLK1 PBD inh = inhibitors of human PLK1 polo-box domain binding | actives 2.8% (n = 360,000) | Plk1 PBD binding of FITC phosphopeptide, fluorescence polarization | P53350 | Potency, µM, inactives show max response, negative = inhibition, actives largely listed as inhibitors; also: series mostly up to about 57 µM; nearly all actives have a fitted effect of over 65% in size
Target sequence (P53350 whole entry, looked up, the tested form may be a part): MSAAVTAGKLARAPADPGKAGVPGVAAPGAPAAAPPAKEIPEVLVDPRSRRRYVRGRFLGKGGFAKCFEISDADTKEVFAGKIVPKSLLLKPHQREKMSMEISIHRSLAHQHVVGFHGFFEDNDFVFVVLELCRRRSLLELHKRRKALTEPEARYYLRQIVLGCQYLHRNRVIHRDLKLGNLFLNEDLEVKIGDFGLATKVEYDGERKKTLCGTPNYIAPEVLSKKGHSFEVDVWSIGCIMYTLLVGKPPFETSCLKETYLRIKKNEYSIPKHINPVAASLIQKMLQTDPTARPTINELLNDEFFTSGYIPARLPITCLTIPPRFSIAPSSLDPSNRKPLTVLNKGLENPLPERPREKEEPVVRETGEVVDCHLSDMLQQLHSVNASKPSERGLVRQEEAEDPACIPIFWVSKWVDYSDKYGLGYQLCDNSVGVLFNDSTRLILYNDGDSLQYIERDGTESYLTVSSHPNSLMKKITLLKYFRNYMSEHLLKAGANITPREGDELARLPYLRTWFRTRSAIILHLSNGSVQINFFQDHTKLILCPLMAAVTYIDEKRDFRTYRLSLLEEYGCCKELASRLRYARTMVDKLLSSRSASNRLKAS
rTrxR1 inhibitor = inhibitors of rat thioredoxin reductase 1 | O89049 | recombinant rTrxR1, NADPH fluorescence consumption, selenite substrate | Potency, µM (doses to about 114 µM), for inactives: top-dose activity change, negative = inhibition, usual class: inhibitors | actives 1% (n = 390,000) | AID 588453; also: nearly all actives have a fitted effect of over 65% in size
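Rat TrxR1 (90 nM in the dispensed reagent) was pre-reduced with 400 uM NADPH for 5 min at room temperature, then incubated with compound for 15 min. After 400 uM selenite was added, NADPH fluorescence (Ex 340/Em 450 nm) was followed for 8 min.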
TbPYK confirm = confirmation of Trypanosoma brucei pyruvate kinase inhibitors. shares compounds with PLK1 PBD inh. Potency, µM (top dose mostly 76.9 µM), without a hit: at the highest dose activity change, negative = inhibition, usual class: inhibitors. recombinant TbPYK, Kinase-Glo ATP luminescence. AID 720569. actives 67% (n = 890); also: nearly all actives have a fitted effect of over 70% in size
TbPYK orthogonal = orthogonal confirmation of Trypanosoma brucei pyruvate kinase inhibitors; shares compounds with PLK1 PBD inh; actives 62% (n = 890); Potency, µM (top dose mostly 76.9 µM), inactives show at the highest dose activity change, negative = inhibition, actives largely listed as inhibitors; recombinant TbPYK, ADP-Glo luminescence, 60 min; also: nearly all actives have a fitted effect of over 75% in size
* hit, by the source's call; ? = inconclusive; . = not tested or not shown; [ ] = remark or other dose. Shown are actives, neighbours in structure and some others; about 5.2% of the full set was active somewhere. Calls follow the shape of the dose curve; as a rule, active = well fitted curve in the direction sought with a large enough effect; inconclusive = small, poorly fitted or top-dose-only effect, or another doubt; inactive = no such curve, though single readings can be large; an effect the other way counts as inactive or inconclusive. Unless noted, % is scaled to controls: 0 for no effect and ±100 for the full control effect; potency is read from the fitted curve at half-maximal effect.

SMILES | mIDH1 inhibitor | VDR inhibitor | Sfp inh | TrxR1 substrate | PLK1 PBD inh | rTrxR1 inhibitor | TbPYK confirm | TbPYK orthogonal
C=C1[C@@H](C)[C@H]2[C@H](Cc3ccccc3)NC(=O)[C@]23[C@H](OC(C)=O)/C=C/[C@](C)(O)C(=O)[C@@H](C)C/C=C/[C@H]3[C@@H]1O | . | -22% | 11% | . | . | . | . | .
CN1[C@@H](CC(=O)c2ccccc2)CCC[C@H]1C[C@H](O)c1ccccc1 | -7% | 2% | -8% | 8%[57.1 µM] | -16% | 15%[57.1 µM] | . | .
Cc1ccc(OCCOc2cccc(C=C3C(=O)NC(=O)NC3=O)c2)cc1 | -4% | 40µM* | 63µM* | -5%[57.1 µM] | 2.7µM* | ? | ? | ?
C[C@]12CC[C@@H]3[C@@H](CCC4=CC(=O)CC[C@@H]43)[C@@H]1CC[C@@H]2OC(=O)CCc1ccccc1 | . | -17% | ? | . | . | . | . | .
NCC(=O)c1ccccc1 | -10% | 3% | 5% | 3% | -9% | 16% | . | .
O=C1NC(=O)C(=Cc2ccc(N3CCN(C(=O)c4ccccc4)CC3)c([N+](=O)[O-])c2)C(=O)N1 | 3% | 50µM* | 28µM* | -9% | 6.7µM* | 10µM* | 32µM* | 35µM*
c1cc2cc(c1)C[n+]1ccc(c3ccccc31)NCc1ccc(cc1)CNc1cc[n+](c3ccccc13)C2 | . | -6% | 2% | . | . | . | . | .
O=Cc1cn(Cc2c(F)cccc2Cl)c2ccccc12 | 8% | 17% | 50µM* | 11% | -1% | 36% | . | .
O=Cc1cn(Cc2ccccc2F)c2ccccc12 | -13% | -10% | ? | -6% | -7% | 4% | . | .
CC1=NNC(=O)C1Br (stereo not given) | 0% | ? | . | -18% | 9.5µM* | ? | 3.2µM* | 5µM*
O=C(O)CCn1cc(C=C2C(=O)NC(=S)NC2=O)c(-c2cc3ccccc3oc2=O)n1 | -2% | ? | 10µM* | 3% | 11µM* | 7.1µM* | 5.6µM* | 10µM*
COc1ccc(S(=O)(=O)N(C)C[C@H]2OCCCC[C@@H](C)Oc3ccc(N(C)C)cc3C(=O)N([C@H](C)CO)C[C@@H]2C)cc1 | 2% | . | . | . | -13% | . | 2.5µM* | 6.3µM*
O=C1NC(=O)N(c2ccc(Cl)cc2)C(=O)/C1=C/c1coc2ccc(O)cc2c1=O | -7% | ? | 45µM* | 2% | 7.5µM* | ? | ? | ?
COc1cccc(N2C(=O)/C(=C/c3ccc(C)o3)C(=O)NC2=S)c1 | 7% | ? | 25µM* | -1% | 2.7µM* | 25µM* | 16µM* | 28µM*
O=C1NC(=S)N(c2ccccc2)C(=O)/C1=C/c1ccco1 | -16% | ? | 22µM* | -6% | 3µM* | 20µM* | 11µM* | 16µM*
COc1ccc(N2C(=O)NC(=O)/C(=C\c3ccc([N+](=O)[O-])s3)C2=O)cc1 | -13% | 71µM* | 40µM* | -3%[57.1 µM] | 2.7µM* | 25µM* | 7.9µM* | 16µM*
CC/C(=N\Nc1ccccc1)c1c(O)n(C)c(=O)n(C)c1=O | 1% | -4% | ? | -7% | -5% | -9% | . | .
N#C/C(=C\c1ccc(O)cc1)C(=O)O (tested in a mixture with another compound) | 11% | -12% | . | -11% | -13% | -2% | . | .
O=C(c1csnn1)N1CCC2(CC1)CN(Cc1ccncc1)C2 | . | 2% | -9% | . | . | . | . | .
Cc1nn(Cc2ccccc2)c(C)c1C=C1C(=O)NC(=O)NC1=O | -3% | -26% | -28% | -12% | 9.5µM* | 35µM* | 18µM* | 32µM*
COc1ccc(CN2C(=O)NC(=O)/C(=C/c3ccc([N+](=O)[O-])s3)C2=O)cc1 | -4% | 22µM* | 20µM* | -5% | 1.9µM* | 40µM* | 18µM* | 32µM*
CS(=O)c1ccc(-c2nc(-c3ccc(F)cc3)c(-c3ccncc3)[nH]2)cc1 (stereo not given) | . | ? | 3% | . | . | . | . | .
c1ccc2sc(C3(NCC4CC4)CCCCC3)cc2c1 | . | 7% | 13% | . | . | . | . | .
CC[C@H](C)[C@H](NC(=O)[C@@H]1CCCN1C(=O)[C@H](CCC(=O)O)NC(=O)[C@@H](NC(=O)[C@H](Cc1ccccc1)NC(=O)[C@@H]1CCCN1C(=O)[C@@H](N)Cc1ccc(O)cc1)C(C)C)C(=O)O | . | 0% | 17% | . | . | . | . | .
O=C1NC(=O)N(c2ccccc2F)C(=O)/C1=C/c1ccc(Sc2nc3ccccc3[nH]2)o1 | ? | ? | 50µM* | 2% | ? | ? | 14µM* | 16µM*
SMILES | mIDH1 inhibitor | VDR inhibitor | Sfp inh | TrxR1 substrate | PLK1 PBD inh | rTrxR1 inhibitor | TbPYK confirm | TbPYK orthogonal
O=C1/C(=C/c2ccc(N(CCCl)CCCl)cc2)Cc2ccccc21 | . | . | . | -1% | . | 2% | . | .
Clc1ccc2c(c1)CCc1cccnc1C2=C1CCNCC1 | . | ? | -21% | . | . | . | . | .
Cc1ccc(/C=C2\C(=O)NC(=S)N(c3ccc(F)cc3)C2=O)s1 | 0% | 35µM* | -3% | -16%[57.1 µM] | 1.3µM* | 10µM* | 13µM* | ?
C=CCN1C(=O)NC(=O)/C(=C\c2ccc(-c3ccccc3[N+](=O)[O-])o2)C1=O | 13% | 18µM* | 25µM* | 19%[57.1 µM] | 1.5µM* | -9%[57.1 µM] | 10µM* | 25µM*
S=P(N1CCOCC1)(N1CC1)N1CC1 | 5% | 19% | . | 3% | 3% | 8% | . | .
CCN1CC2(OC(=O)c3ccccc3NC(C)=O)CCC(OC)[C@]34C1[C@H](CC23)[C@@]1(O)C[C@H](OC)[C@H]2CC4C1(O)[C@H]2OC (stereo not given in full) | . | 0% | -6% | . | . | . | . | .
CC1CC(OP(O)(=S)c2ccc(N(C)C)cc2NC(=O)c2cccs2)CC(C)(C)C1 (stereo not given) | 10% | 45µM* | 10µM* | -4% | 6µM* | ? | 28µM* | 28µM*
CO[C@H]1C=C2CCN(C)[C@@H]2[C@@H]2c3cc4c(cc3C(=O)O[C@H]21)OCO4 | . | 4% | 9% | . | . | . | . | .
CCOc1cc(C=O)ccc1O | 3% | 5% | . | -11% | 1% | -8% | . | .
